This is part of a sample that, as a whole, favours compounds with a hit. Of some 83,000 tested, about 20% had one in any assay.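 In brief: 96-well plates, 48 h treatment, single concentration, percent growth endpoint.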 Unmarked numbers belong to inactive results. Activity calls are given as the source filed them. The calls were made as follows: active = growth percent below 10; inactive = the rest.
Assays:
Assay in all cases: NCI-60 one-dose screen, 48 h (100 = growth as untreated, 0 = no growth, -100 = all killed)
Settings in all cases: 10 µM unless noted
NCI-H23 lung = test system: NCI-H23 lung
NCI-H226 lung = test system: NCI-H226 lung
NCI-H322M lung = test system: NCI-H322M lung
HOP-62 NSCLC = test system: HOP-62 NSCLC
NCI-H460 lung = test system: NCI-H460 lung
HOP-92 NSCLC = test system: HOP-92 NSCLC
NCI-H522 lung = test system: NCI-H522 lung
A549/ATCC NSCLC = test system: A549/ATCC NSCLC
786-0 renal = test system: 786-0 renal
COLO 205 colon = test system: COLO 205 colon
DU-145 prostate = test system: DU-145 prostate
K-562 leukemia = test system: K-562 leukemia
MALME-3M melanoma = test system: MALME-3M melanoma
MDA-MB-231 breast = test system: MDA-MB-231 breast
RXF 393 renal = test system: RXF 393 renal
SF-268 CNS = test system: SF-268 CNS
SF-295 CNS = test system: SF-295 CNS
SF-539 CNS = test system: SF-539 CNS
UACC-257 melanoma = test system: UACC-257 melanoma
M14 melanoma = test system: M14 melanoma

SMILES	growth (NCI-H23 lung) [%]	growth (NCI-H226 lung)	growth (NCI-H322M lung)	growth (HOP-62 NSCLC)	growth (NCI-H460 lung)	growth (HOP-92 NSCLC)	growth (NCI-H522 lung)	growth (A549/ATCC NSCLC)	growth (786-0 renal)	growth (COLO 205 colon)	growth (DU-145 prostate)	growth (K-562 leukemia)	growth (MALME-3M melanoma)	growth (MDA-MB-231 breast)	growth (RXF 393 renal)	growth (SF-268 CNS)	growth (SF-295 CNS)	growth (SF-539 CNS)	growth (UACC-257 melanoma) [%]	growth (M14 melanoma) [%]
COc1ccc(-c2nn(-c3ccc(NC(=O)c4ccc(Cl)c(C(F)(F)F)c4)cc3)cc2-c2ccncc2)cc1Cl	30.2	70.5%	51.5%	-24.9% (active)	11.3%	-0.441% (active)	30.6%	31%	-55.7% (active)	-19% (active)	45%	0.122% (active)	6.68% (active)	-29.6% (active)	-76% (active)	14.5%	-30.3% (active)	9.99% (active)	51.2	13.3
S=c1ssnc1-c1ccccn1	44.5	61.4%	66.5%	47.7%	6.05% (active)	-4.36% (active)	-29.3% (active)	57.7%	18.1%	43%	41.6%	-35.5% (active)	52%	44.3%	-0.23% (active)	24.9%	40.4%	14.5%	93.3	
Cc1cc(Nc2ccc(Cl)c(Cl)c2)nc(N)n1	89.5	92%	110%	98.3%	94.3%	97.7%	78.3%	71.8%	78.9%	107%	94.3%	87.4%	121%	101%	72.9%	95.2%	96.8%	99.9%	77.1	
O=C1CCC(=O)N1C1CCCCC1	93	97.1%	81.5%	93.3%	104%	102%	103%	115%	106%	101%	107%	107%	82.6%	103%	109%	97.6%	97.5%	101%	108	
COc1cc2c(/C=C3/C(=O)Nc4ccc(O)cc43)c(Cl)n(Cc3cc(OC)c(OC)c(OC)c3)c2cc1C	41.9	65.5%	48.8%	40.1%	4.32% (active)	-5.18% (active)	0.662% (active)	16.3%	15.8%	4.15% (active)	20.4%	-30.7% (active)	2.88% (active)	61%	-20.9% (active)	24%	38.9%	-16.7% (active)	20.5	
Cc1cn(C2CC(N=[N+]=[N-])C(COP(=O)(O)OP(=O)(O)OP(=O)(O)O)O2)c(=O)[nH]c1=O (stereo not given)	94.7	115%	102%	94.1%	82.4%	50.9%	92.9%	146%	95.2%	119%	114%	83.5%	87.9%	118%	127%	103%	80.7%	114%	108	57.7
Cc1cc(NC(=O)c2cccc(C(F)(F)F)c2)ccc1-n1ccc2c(NC(=O)c3ccccc3)nccc21	94.6	112%	77.4%	87.4%	116%	123%	85.6%	86.8%	102%	113%	112%	91.2%	99.7%	94.9%	118%	103%	102%	95.9%	101	
COc1ccc(C2=NN(C(=O)COc3ccc(Cl)cc3)C(O)(c3cc(F)c(Cl)cc3Cl)C2)cc1OC (stereo not given)	49.7	82.2%	88.8%	75.4%	32.9%	-44.8% (active)	-66.4% (active)	81.3%	-74.9% (active)	-56.6% (active)	9.5% (active)	-66.5% (active)	6.18% (active)	30%	-90.8% (active)	4.05% (active)	75.7%	30.5%	107	
COC(=O)c1oc2c(C(=O)/C=C/c3ccc(OC)cc3)c(OCCN3CCOCC3)ccc2c1C	18.7	-5.76% (active)	0.995% (active)	-6.52% (active)	-20.9% (active)	-44.8% (active)	-20% (active)	2.83% (active)	-6.7% (active)	-20.9% (active)	1.8% (active)	-37.3% (active)	-14.1% (active)	3.21% (active)	-64.4% (active)	11.5%	18.3%	-34% (active)	55.5	11.5
COc1ccccc1N1CCN(CCCOc2ccc(OCCCN3CCN(c4ccccc4OC)CC3)c(C(=O)c3cc(OC)c(OC)c(OC)c3)c2)CC1	95.4	111%	96.5%	113%	115%	94.2%	106%	109%	105%	99.5%	105%	67.6%	113%	113%	126%	110%	109%	107%	107	108
Oc1ccccc1/C=N/c1ccccn1	220	107%	132%	112%	112%	76.9%	92%	104%	158%	85.7%	129%	109%	115%	106%	107%	110%	121%	100%	91.4	
Nc1ncnc2c1ccn2-c1cccc(NC(=O)c2cccc(C(F)(F)F)c2)c1	90.6	70.2%	55.8%	91.7%	45.8%	-1.72% (active)	56.2%	50.7%	101%	75.7%	81.8%	59%	98.4%	58.4%	58.5%	67.5%	36.4%	64.4%	93.2	
O=C(NNC(=O)c1ccc([N+](=O)[O-])cc1)c1ccc([N+](=O)[O-])cc1	94.8	99.3%	120%	90.8%	105%	106%	84%	99.3%	95%	115%	113%	93.6%	112%	117%	111%	101%	94.2%	91.4%	111	95.4
COc1cc2c(cc1OC)-c1c(oc3c4c(ccc3c1=O)OC(C)(C)C=C4)CO2	45.6	89.3%	86.2%	59.6%	77.1%	90.2%	56.7%	71.3%	76.6%	113%	90.9%	39.9%	93.2%	81.5%	96.9%	79.4%	51.7%	83.5%	54.8	83.1
Cc1cccc(CC(=O)c2ccccc2)n1	94.5	95.8%	87.3%	78.4%	95.7%	82.2%	80.9%	74.2%	94.4%	103%	100%	81.8%	92.1%	89%	91%	95.5%	85.4%	96.8%	92.7	
O=C(NCCNc1nccc(-c2c(-c3cccc(O)c3)nc3sccn23)n1)c1ccc(N2CCOCC2)c(C(F)(F)F)c1	85.4	69.5%	102%	96.7%	66.9%	38.9%	74.4%	64.1%	60.1%	43.4%	94.9%	63%	-4.27% (active)	64.9%	57.6%	79.1%	67.5%	77.8%	15.8	

— PubChem BioAssay (NCI)
